Experiment in all cases: NCI-60 one-dose screen, 48 h (100 = growth as untreated, 0 = no growth, -100 = all killed)
The subject of assay [1] is NCI-H23 lung. The note with it: 10 µM unless noted.
Assay [2] has as its system NCI-H322M lung. The note with it: 10 µM unless noted.
Assay [3] deals with HOP-62 NSCLC. The note with it: 10 µM unless noted.
In assay [4] the test system is NCI-H460 lung. The note with it: 10 µM unless noted.
For assay [5], the system named is A549/ATCC NSCLC. Conditions: 10 µM unless noted.
For assay [6], the system named is 786-0 renal. The note with it: 10 µM unless noted.
In assay [7] the test system is COLO 205 colon. Conditions: 10 µM unless noted.
Assay [8] concerns NCI-H522 lung. Conditions: 10 µM.
Assay [9] deals with HOP-92 NSCLC. Conditions: 10 µM unless noted.

This is part of a sample that, as a whole, favours compounds with a hit. Of some 83,000 tested, about 20% had one in any assay.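 96-well plates, one dose, 48 hours. Percent growth reported; active if below 10.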 Unmarked numbers belong to inactive results. Active and inactive are the calls of the source.

As for `N#Cc1ccc(C(F)(F)F)nc1N1CCC(C(=O)Nc2ccc(Cl)cc2)CC1`, the growth in assay [1] was 72%; in assay [2], 71.1%; in [3], 69%; in assay [4], 34.1%; in [5] it was 53.2%; in assay [6], 70.4%. For the same molecule, the growth in assay [7] is 85.9%.
With `CC1SC(c2cccc(Oc3ccccc3)c2)N(CCc2cccs2)C1=O` (configuration not stated), the growth in assay [1] is -14.2% (active); in assay [2], 4.21% (active); in assay [3], 6.21% (active); in assay [4], -64.2% (active); in assay [8] it was -50.8% (active); in assay [5], -9.36% (active). Besides, the growth is -29.6% (active) in assay [6] and -60.1% (active) in [7].
With `COc1ccc(Cn2c(Br)c3c(c2-c2cc(OC)c(OC)c(OC)c2)CCc2sc(N)nc2-3)cc1`, the growth in [1] is 38.1%; in assay [2], 46%; in assay [3], 41.4%; in assay [4], 7.43% (active); in assay [8], -11.4% (active); in [5], 19%. The growth is 40.2% in assay [6] and -10.6% (active) in assay [7].
`COc1ccc(CSc2nc3cc(OC)c(OC)cc3c(=O)n2-c2ccc(Cl)cc2)cc1`: the growth in assay [1] is 102%; in assay [2] it was 105%; in assay [3], 104%; in assay [4], 103%; in assay [5], 103%; in assay [6] it was 103%. The growth in assay [7] was 104%.
Turning to `Cc1ccc(S(=O)(=O)N2C/C(=C\c3cc(F)cc(F)c3)C(=O)/C(=C/c3cc(F)cc(F)c3)C2)cc1`, the growth in assay [1] was -21.6% (active); in assay [2], 27%; in assay [3], -60% (active); in assay [4], 5.73% (active); in assay [5], 27.6%; in assay [6], -85.6% (active). For the same molecule, in [7], the growth is 1.42% (active).
As for `CCN(CC)CCCNc1ccc(C)c2sc3ccccc3c(=O)c12`, the growth in assay [1] is 53.8%; in [2], 57.2%; in assay [3], 40.9%; in [9], 25.3%; in assay [8] it was 54.4%; in [5] it was 19.1%. In addition, the growth in [6] was 32.5%; in assay [7], -70.2% (active).
With `COc1ccc(C2OCC(C)(C)CO2)cc1OC`, the growth in assay [1] is 98.3%; in assay [2] it was 151%; in assay [3], 117%; in assay [4], 108%; in assay [8], 117%; in [5], 100%. For the same molecule, the figures for the growth in assay [6] and in [7] were 110% and 113%, respectively.
As for `CNc1ccc(Br)cc1-c1n[nH]c(=O)[nH]c1=O`, the growth in assay [1] was 90.8%; in assay [2], 115%; in assay [3], 105%; in [4], 101%; in assay [5], 112%; in assay [6] it was 95%. For the same molecule, the growth in assay [7] is 131%.
`O=C1N/C(=C\c2ccccc2)c2ncccc21`: the growth is 95% in [1]; 95.8% in assay [2]; 100% in [3]; 94.9% in [9]; 86.9% in assay [8]; 106% in [5]. In assay [6], the growth was 98.7%.
Take `CC(=O)Nc1ccc(Sc2ccc([N+](=O)[O-])o2)cc1`: the growth was 39.9% in assay [1]; 98.3% in assay [2]; 68.4% in assay [3]; 40.2% in [9]; 65.1% in [5]; 50.7% in assay [6]. Further, the growth in assay [7] was -67.3% (active).
On to `CCOC(=O)c1c(Cl)c2c(n1Cc1ccc(OC)cc1)-c1oncc1CCC2`, for which the growth in assay [1] is 86.5%; in assay [2] it was 95.2%; in assay [3] it was 98.4%; in [4] it was 95.1%; in assay [8] it was 95.4%; in assay [5], 86.1%. For the same molecule, the growth is 90.4% in [6] and 93.2% in [7].
Consider `COC(=O)c1c2c(c(C)[n+]([O-])c1C)C(=O)C=C(NCc1cccc(OC)c1)C2=O`, for which the growth is -69.2% (active) in assay [1]; -19.6% (active) in assay [2]; -15.1% (active) in [3]; -43.6% (active) in [9]; -54.7% (active) in assay [8]; -52.1% (active) in assay [5]. Also, in [6], the growth is -3.41% (active).
Regarding `O=C(Nc1nc2ccccc2[nH]1)C(=O)Nc1nc2ccccc2[nH]1`, the growth in assay [1] is 89.6%; in assay [2], 91.8%; in assay [3], 98.6%; in assay [4], 98.5%; in assay [8] it was 101%; in assay [5], 97.5%. In addition, the growth in [6] is 108%; in assay [7], 103%.
Turning to `CN1CCc2c(c3ccccc3c3ccccc23)C1`, the growth in assay [1] is 74.2%; in assay [2], 51.4%; in assay [3], 45.8%; in assay [4], 27.7%; in assay [8] it was 48.7%; in [6], 49.8%. The growth in assay [7] was 22.2%.
For `COc1cc(/C=C2\C(=O)Nc3ccccc32)cc(OC)c1O`, the growth in [1] was 66.4%; in [2], 96%; in assay [3], 64.4%; in [4] it was 40.1%; in assay [8], 8.78% (active); in assay [5], 67.9%. For the same molecule, the growth is 83.2% in [6] and 112% in [7].
In the case of `COc1ccc(OC2=CC(=O)c3ccc(C)nc3C2=O)cc1`, the growth was 65.7% in [1]; 102% in [2]; 89.1% in assay [3]; 122% in assay [9]; 55.2% in assay [8]; 96.4% in assay [5]. For the same molecule, the growth in assay [6] is 109%.
As to `O=S(=O)(/N=C1C=C/C(=N\S(=O)(=O)c2ccccc2)c2ccccc2\1)c1ccccc1`, the growth in [1] was 83.1%; in assay [2] it was 107%; in assay [3], 90.2%; in assay [4], 112%; in [8], 85.9%; in assay [5], 101%. Besides, the growth in assay [6] is 115%; in assay [7], 111%.

The values above are taken from PubChem BioAssay (NCI).
